Results reported in the supplement of paper PMC6555819.

Each sequence was assayed on VDR:RXRa (NR concentration 270 nM, RXRa partner concentration 90 nM) (assay: PBM binding z-score (relative to random genomic background probes); higher = stronger binding; sequences stand for … in GC…GCGATTGACAGCGTAGAATGAAGG).
Description: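 Protein-binding microarray (Agilent 4x180K custom design, double-stranded 60-nt probes: 5' GC cap, 34-nt variable region, 24-nt constant primer region; full probe sequence given). Purified or IVT nuclear receptor:RXRα heterodimers (3:1 NR:RXRα, mostly 270:90 nM) or homodimers were incubated for 1 h in PBS with 2% milk and no ligand, then detected with Alexa488 antibodies. Fluorescence from o1-orientation probes (~5 replicates averaged) was converted to z-scores against 500 random hg19 background probes. Variable regions are seed direct-repeat (DR0–DR5) sites, all their single-nucleotide variants and half-site ablations.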

Sequence | PBM binding z-score
CTCGAAAGGTCGTGCTCAGGTGAGTATTCCAAAC | 3.26
GGAACGAGGACAAGTTGATAGCAGAGTTTGATGG | 0.0641
GCAACGAGGGCAAGTTGATAGCAGAGTTTGATGG | 0.955
TCTAGTTGGTCACGGAGGTCATACACGACGGGTA | 5.88
GATACAGGGTCAAGGCCACAGTACGCGTATTGAT | 4.2
TCATATAGGTAATACAGGTAAAAGTCGGCATCTA | 1.24
GCTCGGATGACAAGGTCAGAGCTTTGTCCGTAGA | 0.722
TCGAGTAGGTTAGTCGGGCCATTCAGCCAACATA | 0.761
CGTCAAAGATCAACTAAGGTAACGTAAAGCACGC | 0.78
ATCTCTAGGTAAGGCTCAGTTCAGTGAAGAACGC | 0.553
CCTACTGGGCCATCAGGTCATTGACATCAACGTT | 1.64
CCTACTGGGCTAAAAAGGTCATTGATGCCGATAA | 4.33
TAGCCTAGGTCATTCAGGGGCCAGTTTAGAAAGC | 3.16
CCAGACGGGTGAAAGGTAACTCAGTCTGGTACGC | 0.319
ATCGAAAGGTCGAAGGTTAGTATACCCACCCGAA | 3.14
CATACAGGGTCAGCTAGGCCAGAGAAGGGACGGC | 3.84
ATATGTAGGTTGTCGGGTCATTCAGTTTGCGCAT | 5
ACTCGGAAGACAAAGGTCAGAGCTACGCCAGTGA | 2.63
TCATATAGGTAAATGCTAGGTGAAACTCCGATCT | 0.855
TAGCCTAGGTCACTGGGCCAGTATAGTACGCATC | 1.45

Sequence | PBM binding z-score
CGACCAAGGTCAAAGGTCAGTGAAGAGATGACGG | 6.85
TCTTGTAGATCAGCAGGTTAAGAACGCTGGCCAA | 0.123
CATATTAGTTGACCATAAGGGCAACCGAAGCTCG | 0.551
AGAATGAGGTTACCAAAGATCAGGAAAACGCTTG | 1.35
CGAACTAGGTCATGGACAGGACAGTGAATAGTAA | 2.3
GCTAGTTGGTCAGTAAAAGGTCCCACACCGGTCG | -0.352
CCTCGGAGGACAGTAGGTCAGAGCTGTCCGCTTT | -0.11
GCTATTAGTTGAAAGGGCAACCGTATGATTCTCG | 0.653
CAAACTAGGTCACAGGAAGGTCAAAGTCCGCATG | 5.74
CCAGACAGGTGAAAGTTAACTCAGTCTGGTACGC | 0.0177
ATCTCTAGGTAAAAATAGTTCAGTGAATGCAAAT | 1.11
GCTAGTTGGTCAGTAAAAGGTCAGACACCGGTCG | 2.38
AATACAGGGTCATCGTAGGGCAGAGTACGCACAG | 5.71
TCTTGTAGACCAATAGAGGTTAAGAAAGTGCGCT | 1.82
ACTTACGGATCAACGAGGTTATAGCACGCGTATA | 4.59
TCATATAGGTAAAAGGTGAAATTCGGTGTGGTAA | 1.58
TTTCGGAGGACACGAAAGGTCAGAGCTCGACATC | 3.54
AGAACTAGGGCAATGAGTTGATAGCACGGGTGGC | 3.17
CCTACTGGGCCATTCAGAGGTCATTGACCATATG | 3.83
CCTATTAGTTGACCATAAGGGCCACCGAAGCTCG | 0.0922
